{"source": "PubChem BioAssay AID1159580", "about": "(chemical genetic matrix, 2015)", "assay": "chemical genetic growth profiling, strain panel (AID 1159580);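 note: tested at 20 µM; growth read once vehicle control cultures reached saturation at 30 °C; 1 = growth at the plate median or of vehicle wells; lower values mean less growth of the strain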", "details": "S. cerevisiae deletion strains, growth OD", "note": "Values joined by “and” are separate entries in the source; they are usually repeats but may differ in a detail not shown here. Identical values can stand only once. The campaign covered roughly 5,500 compounds. About 2,000 (36%) were called active. About 18% were inconclusive and are not listed. Some of the results follow. A number with no mark means an inactive call. Cut-off read from the data, not from the text of the source: active = normalized growth mostly below about 0.91 (no sharp cut-off); inconclusive = no clear call, values can overlap the other calls; inactive = mostly above about 0.92."}
{"smiles": "COc1ccc(-c2oc3c(CC=C(C)C)c(O[C@@H]4O[C@H](CO)[C@@H](O)[C@H](O)[C@H]4O)cc(O)c3c(=O)c2O[C@@H]2O[C@@H](C)[C@H](O)[C@@H](O)[C@H]2O)cc1", "values": [{"measurement": "normalized growth", "setting": "locus YAL013W, strain DEP1, active compounds read low", "value": 1.04}, {"measurement": "normalized growth", "setting": "locus YAL021C, strain ccr4, active compounds read low", "value": 1.05}, {"measurement": "normalized growth", "setting": "locus YAL026C, strain drs2, active compounds read low", "value": 1.05}, {"measurement": "normalized growth", "setting": "locus YAL030W, strain snc1, active compounds read low", "value": 1.04}, {"measurement": "normalized growth", "setting": "locus YBL061C, strain skt5, active compounds read low", "value": 1.03}, {"measurement": "normalized growth", "setting": "locus YBR009C, strain hhf1, active compounds read low", "value": 1.03}, {"measurement": "normalized growth", "setting": "locus YBR021W, strain FUR4, active compounds read low", "value": "1.19 [resistant] (active)"}, {"measurement": "normalized growth", "setting": "locus YBR023C, strain chs3, active compounds read low", "value": 1.02}, {"measurement": "normalized growth", "setting": "locus YBR171W, strain sec66, active compounds read low", "value": 1.06}, {"measurement": "normalized growth", "setting": "locus YBR229C, strain ROT2, active compounds read low", "value": 1}, {"measurement": "normalized growth", "setting": "locus YBR231C, strain swc5, active compounds read low", "value": 1.03}, {"measurement": "normalized growth", "setting": "locus YBR279W, strain paf1, active compounds read low", "value": 1.03}, {"measurement": "normalized growth", "setting": "locus YCL011C, strain gbp2, active compounds read low", "value": 1.03}, {"measurement": "normalized growth", "setting": "locus YCL016C, strain dcc1, active compounds read low", "value": 1}, {"measurement": "normalized growth", "setting": "locus YCL029C, strain bik1, active compounds read low", "value": 0.976}, {"measurement": "normalized growth", "setting": "locus YCL061C, strain MRC1, active compounds read low", "value": 1.04}, {"measurement": "normalized growth", "setting": "locus YCL069W, strain vba3, active compounds read low", "value": 1.02}, {"measurement": "normalized growth", "setting": "locus YCR088W, strain abp1, active compounds read low", "value": 1.04}, {"measurement": "normalized growth", "setting": "locus YDL005C, strain med2, active compounds read low", "value": 1.03}, {"measurement": "normalized growth", "setting": "locus YDL035C, strain GPR1, active compounds read low", "value": 1}, {"measurement": "normalized growth", "setting": "locus YDL040C, strain nat1, active compounds read low", "value": 1.02}, {"measurement": "normalized growth", "setting": "locus YDL074C, strain BRE1, active compounds read low", "value": 0.988}, {"measurement": "normalized growth", "setting": "locus YDL101C, strain DUN1, active compounds read low", "value": 0.989}, {"measurement": "normalized growth", "setting": "locus YDL185W, strain tfp1, active compounds read low", "value": 0.955}, {"measurement": "normalized growth", "setting": "locus YDL192W, strain arf1, active compounds read low", "value": 0.987}, {"measurement": "normalized growth", "setting": "locus YDR001C, strain nth1, active compounds read low", "value": 1.04}, {"measurement": "normalized growth", "setting": "locus YDR069C, strain doa4, active compounds read low", "value": 1.06}, {"measurement": "normalized growth", "setting": "locus YDR101C, strain arx1, active compounds read low", "value": 0.975}, {"measurement": "normalized growth", "setting": "locus YDR137W, strain rgp1, active compounds read low", "value": 1.07}, {"measurement": "normalized growth", "setting": "locus YDR150W, strain NUM1, active compounds read low", "value": 1.01}, {"measurement": "normalized growth", "setting": "locus YDR159W, strain sac3, active compounds read low", "value": 1.07}, {"measurement": "normalized growth", "setting": "locus YDR162C, strain NBP2, active compounds read low", "value": 0.989}, {"measurement": "normalized growth", "setting": "locus YDR195W, strain ref2", "value": 1.05}, {"measurement": "normalized growth", "setting": "locus YDR297W, strain sur2, active compounds read low", "value": 1.03}, {"measurement": "normalized growth", "setting": "locus YDR318W, strain mcm21, active compounds read low", "value": 0.986}, {"measurement": "normalized growth", "setting": "locus YDR334W, strain swr1, active compounds read low", "value": 1.04}, {"measurement": "normalized growth", "setting": "locus YDR335W, strain msn5, active compounds read low", "value": 1.02}, {"measurement": "normalized growth", "setting": "locus YDR388W, active compounds read low", "value": 0.99}, {"measurement": "normalized growth", "setting": "locus YDR392W, strain spt3, active compounds read low", "value": 1}, {"measurement": "normalized growth", "setting": "locus YDR502C, strain sam2, active compounds read low", "value": 0.989}, {"measurement": "normalized growth", "setting": "locus YEL003W, strain gim4, active compounds read low", "value": 1.03}, {"measurement": "normalized growth", "setting": "locus YEL037C, strain rad23, active compounds read low", "value": 1.03}, {"measurement": "normalized growth", "setting": "locus YEL061C, strain CIN8 (second series), active compounds read low", "value": 1.04}, {"measurement": "normalized growth", "setting": "locus YEL061C, strain CIN8, active compounds read low", "value": 0.993}, {"measurement": "normalized growth", "setting": "locus YER015W, strain faa2, active compounds read low", "value": 1.02}, {"measurement": "normalized growth", "setting": "locus YER016W, strain bim1, active compounds read low", "value": 1.03}, {"measurement": "normalized growth", "setting": "locus YER110C, active compounds read low", "value": 0.966}, {"measurement": "normalized growth", "setting": "locus YER111C, strain swi4, active compounds read low", "value": 1.05}, {"measurement": "normalized growth", "setting": "locus YER155C, strain BEM2 (second series), active compounds read low", "value": 1.05}, {"measurement": "normalized growth", "setting": "locus YER155C, strain BEM2, active compounds read low", "value": 1}, {"measurement": "normalized growth", "setting": "locus YER167W, strain BCK2, active compounds read low", "value": 1.01}, {"measurement": "normalized growth", "setting": "locus YFR010W, strain ubp6, active compounds read low", "value": 1.05}, {"measurement": "normalized growth", "setting": "locus YGL078C, strain dbp3, active compounds read low", "value": 0.983}, {"measurement": "normalized growth", "setting": "locus YGL086W, strain mad1, active compounds read low", "value": 0.975}, {"measurement": "normalized growth", "setting": "locus YGL167C, strain pmr1, active compounds read low", "value": 1.02}, {"measurement": "normalized growth", "setting": "locus YGL173C, strain kem1, active compounds read low", "value": 1.05}, {"measurement": "normalized growth", "setting": "locus YGL227W, strain vid30, active compounds read low", "value": 1.04}, {"measurement": "normalized growth", "setting": "locus YGL240W, strain doc1, active compounds read low", "value": 1.04}, {"measurement": "normalized growth", "setting": "locus YGL248W, strain PDE1, active compounds read low", "value": 1.01}, {"measurement": "normalized growth", "setting": "locus YGL253W, strain hxk2, active compounds read low", "value": 0.946}, {"measurement": "normalized growth", "setting": "locus YGR078C, strain PAC10, active compounds read low", "value": 1}, {"measurement": "normalized growth", "setting": "locus YGR135W, strain pre9, active compounds read low", "value": 1}, {"measurement": "normalized growth", "setting": "locus YGR252W, strain gcn5, active compounds read low", "value": 1.06}, {"measurement": "normalized growth", "setting": "locus YHR013C, strain ard1, active compounds read low", "value": 1.03}, {"measurement": "normalized growth", "setting": "locus YHR027C, strain rpn1, active compounds read low", "value": 1.03}, {"measurement": "normalized growth", "setting": "locus YHR030C, strain SLT2, active compounds read low", "value": "0.99 and 1.02"}, {"measurement": "normalized growth", "setting": "locus YHR079C, strain IRE1 (second series), active compounds read low", "value": 0.965}, {"measurement": "normalized growth", "setting": "locus YHR079C, strain IRE1, active compounds read low", "value": 1.03}, {"measurement": "normalized growth", "setting": "locus YHR094C, strain hxt1, active compounds read low", "value": 0.988}, {"measurement": "normalized growth", "setting": "locus YHR129C, strain ARP1, active compounds read low", "value": 0.996}, {"measurement": "normalized growth", "setting": "locus YHR142W, strain chs7, active compounds read low", "value": 1.01}, {"measurement": "normalized growth", "setting": "locus YHR200W, strain rpn10, active compounds read low", "value": 0.997}, {"measurement": "normalized growth", "setting": "locus YIL066C, strain RNR3, active compounds read low", "value": 1.02}, {"measurement": "normalized growth", "setting": "locus YIL073C, strain SPO22, active compounds read low", "value": 0.924}, {"measurement": "normalized growth", "setting": "locus YIL125W, strain kgd1, active compounds read low", "value": 0.985}, {"measurement": "normalized growth", "setting": "locus YIR030C, strain dcg1, active compounds read low", "value": 0.983}, {"measurement": "normalized growth", "setting": "locus YJL092W, strain hpr5, active compounds read low", "value": 1.04}, {"measurement": "normalized growth", "setting": "locus YJL095W, strain BCK1 (second series), active compounds read low", "value": 1.03}, {"measurement": "normalized growth", "setting": "locus YJL095W, strain BCK1, active compounds read low", "value": "0.975 and 1.02"}, {"measurement": "normalized growth", "setting": "locus YJL115W, strain asf1, active compounds read low", "value": 1.05}, {"measurement": "normalized growth", "setting": "locus YJL129C, strain trk1, active compounds read low", "value": 1.02}, {"measurement": "normalized growth", "setting": "locus YJL134W, strain LCB3, active compounds read low", "value": 1.01}, {"measurement": "normalized growth", "setting": "locus YJL154C, strain vps35, active compounds read low", "value": 1.04}, {"measurement": "normalized growth", "setting": "locus YJL164C, strain tpk1, active compounds read low", "value": 1.01}, {"measurement": "normalized growth", "setting": "locus YJL166W, strain qcr8, active compounds read low", "value": 1.04}, {"measurement": "normalized growth", "setting": "locus YJL168C, strain set2, active compounds read low", "value": 0.985}, {"measurement": "normalized growth", "setting": "locus YJL187C, strain SWE1 (second series), active compounds read low", "value": 0.987}, {"measurement": "normalized growth", "setting": "locus YJL187C, strain SWE1, active compounds read low", "value": 1.02}, {"measurement": "normalized growth", "setting": "locus YJR043C, strain POL32, active compounds read low", "value": 1.04}]}
